# From the supplement of paper PMC6555819
# Tests used:
# Experiment in all cases: PBM binding z-score (relative to random genomic background probes); higher = stronger binding; sequences stand for … in GC…GCGATTGACAGCGTAGAATGAAGG
# [1] = system: RARb homodimer (NR concentration 270 nM)
# Outline: (§1)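 The probes on custom Agilent 4×180K protein-binding microarrays were double-stranded, with 34-nt variable regions bearing direct-repeat seeds, single-nucleotide variants, half-site ablations and random human genomic background sequences. Incubation lasted 1 h with ligand-free nuclear receptor dimers in PBS pH 7.4, 2% milk, 0.02% Triton X-100, 1 mM DTT, 0.2 mg/mL BSA and 0.4 mg/ml salmon testes DNA. Antibodies against each partner (one per run) detected bound dimers, and fluorescence scans were regression-normalized. Binding z-scores take the random background probes as reference.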
# [2] = system: RARg:RXRa (NR concentration 270 nM, RXRa partner concentration 90 nM)
# Outline: as §1
# [3] = system: RARg homodimer (NR concentration 270 nM)
# Outline: as §1
# [4] = system: RXRa DBDmut IVT, anti-RXR (DBD mutation: RXRa K156A/R161A, NR concentration 90 nM)
# Outline: as §1
# [5] = system: RXRa homodimer (NR concentration 180 nM)
# Outline: as §1
# [6] = system: THRa:RXRa (NR concentration 90 nM, RXRa partner concentration 90 nM)
# Outline: as §1
# [7] = system: THRa homodimer (NR concentration 90 nM)
# Outline: as §1
# [8] = system: VDR homodimer (NR concentration 270 nM)
# Outline: as §1
Sequence,PBM binding z-score [1],PBM binding z-score [2],PBM binding z-score [3],PBM binding z-score [4],PBM binding z-score [5],PBM binding z-score [6],PBM binding z-score [7],PBM binding z-score [8]
CCTACTGGGCCATTCAGAGGTCAGTGATCATATG,3.78,4,2.75,0.291,2.29,2.18,0.651,1.13
TCTGTTAGTTGATTAGGGCAACCGAAACAGCGGA,0.861,0.9,0.978,0.605,0.318,0.839,0.442,0.324
CCTACTGGGCCATAAAGGTCATTGATGCCGATAA,4.17,4.52,3.88,0.623,4.73,3.05,0.441,2.92
TCTGCTAGGTCAACGATGGTCAGGTAATCTGCTA,3.36,4.2,5.52,1.12,3.11,3.09,1.34,-0.177
TCTTGTAGATCAACAGGAGGTTAAGTAAGATCGA,0.766,1.15,0.284,0.388,1.02,1.78,-0.391,-0.26
CAAACTAGGTCACAGGTCAAAGTCGAGCCAACCA,4.27,5.97,5.55,2.31,6.18,3.97,2.07,2.12
CCTGCTAGGTCATGTTCAGCTAATCTACAGTATG,2.65,3.26,3.95,2.42,2.13,2.51,1.08,0.754
